Values joined by “and” are separate entries in the source; they are usually repeats but may differ in a detail not shown here. Equal values may be shown once. Screen size: about 5,500 compounds; about 2,000 (36%) were called active. Not shown: some 18% with an inconclusive outcome. No stated cut-off is given here; in the data, active means normalized growth mostly below about 0.91 (no sharp cut-off); inconclusive means no clear call, values can overlap the other calls; inactive means mostly above about 0.92. Some of the results follow.
Assay: chemical genetic growth profiling, strain panel (AID 1159580);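 further: tested at 20 µM; growth read once vehicle control cultures reached saturation at 30 °C; 1 = growth at the plate median or of vehicle wells; lower values mean less growth of the strain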
Conditions: S. cerevisiae deletion strains, growth OD

Measured: normalized growth

NCCCS(=O)(=O)O
inactive: locus YAL013W, strain DEP1, hits give low values 0.978 and 1.01 | locus YAL021C, strain ccr4, hits give low values 1 | locus YAL026C, strain drs2, hits give low values 1.04 | locus YAL030W, strain snc1, hits give low values 1.02 | locus YAL040C, strain CLN3, hits give low values 1.01 | locus YBL061C, strain skt5, hits give low values 1.02 | locus YBR009C, strain hhf1, hits give low values 1.02 | locus YBR021W, strain FUR4, hits give low values 1 | locus YBR023C, strain chs3, hits give low values 1.03 | locus YBR171W, strain sec66, hits give low values 1.02 | locus YBR229C, strain ROT2, hits give low values 0.955 | locus YBR231C, strain swc5, hits give low values 1.01 | locus YBR279W, strain paf1, hits give low values 1.01 | locus YCL011C, strain gbp2, hits give low values 1.02 | locus YCL016C, strain dcc1, hits give low values 1.01 | locus YCL029C, strain bik1, hits give low values 0.991 | locus YCL061C, strain MRC1, hits give low values 1.02 | locus YCL069W, strain vba3, hits give low values 1.02 | locus YCR088W, strain abp1, hits give low values 1.02 | locus YDL005C, strain med2, hits give low values 1.05 | locus YDL035C, strain GPR1, hits give low values 0.988 | locus YDL040C, strain nat1, hits give low values 1.01 | locus YDL074C, strain BRE1, hits give low values 1.03 | locus YDL101C, strain DUN1, hits give low values 0.982 | locus YDL134C, strain PPH21, hits give low values 0.985 | locus YDL185W, strain tfp1, hits give low values 0.982 | locus YDL192W, strain arf1, hits give low values 0.984 | locus YDR001C, strain nth1, hits give low values 1.02 | locus YDR069C, strain doa4, hits give low values 1.01 | locus YDR101C, strain arx1, hits give low values 0.999 | locus YDR137W, strain rgp1, hits give low values 1.03 | locus YDR150W, strain NUM1, hits give low values 0.964 and 1.02 | locus YDR159W, strain sac3, hits give low values 1.01 | locus YDR162C, strain NBP2, hits give low values 0.982 | locus YDR195W, strain ref2 1.02 | locus YDR297W, strain sur2, hits give low values 1.02 | locus YDR318W, strain mcm21, hits give low values 1 | locus YDR334W, strain swr1, hits give low values 1.03 | locus YDR335W, strain msn5, hits give low values 1.02 | locus YDR388W, hits give low values 0.997 | locus YDR392W, strain spt3, hits give low values 0.936 | locus YDR502C, strain sam2, hits give low values 0.982 | locus YEL003W, strain gim4, hits give low values 1.02 | locus YEL037C, strain rad23, hits give low values 1.02 | locus YEL061C, strain CIN8 (second series), hits give low values 1.03 | locus YEL061C, strain CIN8, hits give low values 0.981 | locus YER002W, strain NOP16, hits give low values 1.01 | locus YER015W, strain faa2, hits give low values 0.994 | locus YER016W, strain bim1, hits give low values 1.03 | locus YER110C, hits give low values 0.961 | locus YER111C, strain swi4, hits give low values 1.03 | locus YER155C, strain BEM2 (second series), hits give low values 1.02 | locus YER155C, strain BEM2, hits give low values 0.988 | locus YER167W, strain BCK2, hits give low values 1 | locus YFR010W, strain ubp6, hits give low values 1.04 | locus YGL078C, strain dbp3, hits give low values 0.977 | locus YGL086W, strain mad1, hits give low values 0.98 | locus YGL167C, strain pmr1, hits give low values 1.02 | locus YGL173C, strain kem1, hits give low values 1.03 | locus YGL227W, strain vid30, hits give low values 1.03 | locus YGL240W, strain doc1, hits give low values 1 | locus YGL248W, strain PDE1, hits give low values 0.985 | locus YGL253W, strain hxk2, hits give low values 1.04 | locus YGR078C, strain PAC10, hits give low values 1 | locus YGR135W, strain pre9, hits give low values 0.977 | locus YGR229C, strain SMI1, hits give low values 1 | locus YGR252W, strain gcn5, hits give low values 0.908 | locus YHR013C, strain ard1, hits give low values 1.02 | locus YHR027C, strain rpn1, hits give low values 1.03 | locus YHR030C, strain SLT2, hits give low values 0.984 and 1.01 | locus YHR079C, strain IRE1 (second series), hits give low values 0.989 | locus YHR079C, strain IRE1, hits give low values 0.996 | locus YHR094C, strain hxt1, hits give low values 0.999 | locus YHR129C, strain ARP1, hits give low values 0.989 | locus YHR142W, strain chs7, hits give low values 1.06 | locus YHR200W, strain rpn10, hits give low values 0.993 | locus YIL066C, strain RNR3, hits give low values 0.975 | locus YIL073C, strain SPO22, hits give low values 0.985 | locus YIL125W, strain kgd1, hits give low values 0.981 | locus YIR030C, strain dcg1, hits give low values 0.985 | locus YJL092W, strain hpr5, hits give low values 1.03 | locus YJL095W, strain BCK1 (second series), hits give low values 1.02 | locus YJL095W, strain BCK1, hits give low values 1.03 and 1.01 | locus YJL115W, strain asf1, hits give low values 1.03 | locus YJL129C, strain trk1, hits give low values 1.05 | locus YJL134W, strain LCB3, hits give low values 0.985 | locus YJL154C, strain vps35, hits give low values 1.02 | locus YJL164C, strain tpk1, hits give low values 1.01 | locus YJL166W, strain qcr8, hits give low values 1.02 | locus YJL168C, strain set2, hits give low values 0.996 | locus YJL187C, strain SWE1 (second series), hits give low values 0.983 | locus YJR043C, strain POL32, hits give low values 1.02 | locus YJR066W, strain TOR1, hits give low values 0.984 | locus YJR075W, strain HOC1, hits give low values 0.995
